Hits are enriched below; roughly 14% of the tested compounds scored in any of these assays.
Shiga inhibitor: inhibitors of Shiga toxin in Vero cells. Vero cells, Shiga toxin protein synthesis inhibition reporter. actives 9.2% (n = 290,000). inhibition, % at 38.7 µM. AID 2315; in the data active = inhibition mostly above about 28%, no sharp cut-off; inactive = mostly below about 43%; also: 0% is about no effect
Cycloheximide cs: counter-screen for Shiga toxin inhibitors: cycloheximide protein synthesis inhibition. cell reporter, cycloheximide protein synthesis inhibition counterscreen. max response, %. actives 12% (n = 300,000). AID 2314; in the data active = max response mostly above about 13%, no sharp cut-off; inactive = mostly below about 14%; also: read at 38.3 µM for the half of the compounds with a filed dose; 0% is about no effect
Giardia FBPA inh: inhibitors of Giardia lamblia fructose-1,6-bisphosphate aldolase | A8B2U2 | purified Giardia FBPA | Potency, µM (highest dose often 59.6 µM), for inactives: at the top dose activity, negative = inhibition, actives largely listed as inhibitors | actives 0.71% (n = 290,000); also: potency is read from the fitted curve at half-maximal effect; % is scaled to controls: 0 for no effect and ±100 for the full control effect; nearly all actives have a fitted effect of over 55% in size
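40 nM FBPA preincubated 10 min at RT with compound (up to 57.5 uM final), then substrate plus GAPDH/TPI/NAD/arsenate coupling and diaphorase/resazurin added. Fluorescence read after 20 min at RT, 525/598 nm.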
NS1 inh: blocks influenza NS1 protein function | Potency, µM (doses to about 46.1 µM), for the others: top-dose activity, positive = more growth | actives 0.4% (n = 270,000); calls by dose curve; also: potency is read from the fitted curve at half-maximal effect; actives are rising curves; nearly all actives have a fitted effect of over 50% in size
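Compounds were scored for reversing the slow growth caused by influenza A NS1 in S. cerevisiae, measured by optical density at 600 nm. Assay medium contained 2% galactose at pH 6.0; NS1-free yeast of the same strain were the positive control.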
LmPK inhibitor: LmPK (Leishmania mexicana) enzyme inhibition; Q27686; actives 0.37% (n = 290,000); purified LmPK, Kinase-Glo ATP luminescence, 1 h; AID 1721; Potency, µM (doses to about 57.5 µM), for inactives: at the top dose activity change, negative = inhibition, hits mostly inhibitors; also: potency is read from the fitted curve at half-maximal effect; % is scaled to controls: 0 for no effect and ±100 for the full control effect
Target sequence (Q27686 whole entry, looked up): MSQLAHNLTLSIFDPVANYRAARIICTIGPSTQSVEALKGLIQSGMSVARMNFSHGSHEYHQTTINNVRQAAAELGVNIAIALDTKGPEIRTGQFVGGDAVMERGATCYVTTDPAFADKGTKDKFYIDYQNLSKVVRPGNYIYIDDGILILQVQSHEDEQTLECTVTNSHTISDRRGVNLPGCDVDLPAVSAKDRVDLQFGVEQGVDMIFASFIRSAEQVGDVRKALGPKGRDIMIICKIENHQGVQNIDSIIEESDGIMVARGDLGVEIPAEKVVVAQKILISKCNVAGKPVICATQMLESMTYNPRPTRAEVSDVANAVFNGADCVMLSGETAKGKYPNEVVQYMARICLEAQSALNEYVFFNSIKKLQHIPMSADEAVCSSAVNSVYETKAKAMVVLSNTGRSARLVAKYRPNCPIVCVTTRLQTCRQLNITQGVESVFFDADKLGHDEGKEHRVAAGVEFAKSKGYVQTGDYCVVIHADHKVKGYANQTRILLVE
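In 50 mM imidazole pH 7.2 with 7 mM MgCl2, LmPK (0.1 nM) turned over PEP (0.5 mM) and ADP (0.1 mM) for 1 h at room temperature. Luciferase read-out of ATP.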
* hit, by the source's call; [ ] = dose if it differs, or a comment. Unless noted, calls follow the shape of the dose curve; as a rule, active = well fitted curve in the direction sought with a large enough effect; inconclusive = small, poorly fitted or top-dose-only effect, or another doubt; inactive = no such curve, though single readings can be large; an effect the other way counts as inactive or inconclusive.

Results for NNC(=O)c1cn2ccccc2n1 ?
Shiga inhibitor: 59.6*; Cycloheximide cs: 29.0*; Giardia FBPA inh: -29.9%; NS1 inh: 0.5%; LmPK inhibitor: 0.7%

How did Cc1ccc2[nH]c(C(=O)N/N=C/c3ccccc3O)c(C)c2c1 do in these assays?
Shiga inhibitor: 61.2*; Cycloheximide cs: 25.4*; Giardia FBPA inh: 14.5%; NS1 inh: 0.6%; LmPK inhibitor: -0.8%

What do the screens show for `Cc1cc(C(=O)N/N=C/C=C/c2ccccc2)c(C)o1`?
Shiga inhibitor: -8.8; Cycloheximide cs: 12.9; Giardia FBPA inh: 1.5%; NS1 inh: -1.4%; LmPK inhibitor: 2.2%

How did O=[N+]([O-])c1cccc(/C=N/Nc2ccccn2)c1 do in these assays?
Shiga inhibitor: 65.2*; Cycloheximide cs: 15.9; Giardia FBPA inh: -0.8%; LmPK inhibitor: -2.3%

What do the screens show for `NS(=O)(=O)c1ccc(NC(=O)/C=C/c2ccco2)cc1`?
Shiga inhibitor: 22.0; Cycloheximide cs: 13.0; Giardia FBPA inh: 0.7%; LmPK inhibitor: 2.1%

How did COc1ccc(-c2cc(C(=O)N3CCOCC3)no2)cc1OC do in these assays?
Shiga inhibitor: 128.8*; Cycloheximide cs: 29.1*; Giardia FBPA inh: -2.9%; NS1 inh: 0.9%; LmPK inhibitor: -2.0%

How did FC(F)(F)c1nc2ccccc2nc1N/N=C\c1ccccc1 do in these assays?
Shiga inhibitor: 93.6*; Cycloheximide cs: 18.7*; Giardia FBPA inh: -10.0%; NS1 inh: -7.8%; LmPK inhibitor: -0.2%

Results for CCOC(=O)Cc1csc(NC(=O)c2ccc(Cl)nc2)n1 ?
Shiga inhibitor: -7.5; Cycloheximide cs: -1.8; Giardia FBPA inh: -11.9%; NS1 inh: -21.0%; LmPK inhibitor: -1.7%

Results for CC(/C=N/NC(=O)Cn1nccc1C)=C\c1ccc(C(C)C)cc1 ?
Shiga inhibitor: 43.1*; Cycloheximide cs: 41.8*; Giardia FBPA inh: 2.7%; NS1 inh: -23.3%; LmPK inhibitor: 0.4%

What do the screens show for `Cc1cc(C)c(C(=O)COC(=O)Cn2c(C)csc2=O)cc1C`?
Shiga inhibitor: 44.5*; Cycloheximide cs: 24.0*; NS1 inh: 0.6%; LmPK inhibitor: -0.5%

How did NC(=O)c1ccc(NC(=O)COC(=O)c2ccccc2Nc2ccccc2)cc1 do in these assays?
Shiga inhibitor: -2.4; Cycloheximide cs: 4.6; Giardia FBPA inh: 7.7%; LmPK inhibitor: -0.7%

What do the screens show for `N#Cc1cnc(Oc2ccc(Cl)cc2)nc1N`?
Shiga inhibitor: 26.8; Cycloheximide cs: 18.9*; Giardia FBPA inh: 7.8%; NS1 inh: 1.8%; LmPK inhibitor: -0.5%

Results for O=C(N/N=C/c1ccccc1O)c1cccc2ccccc12 ?
Shiga inhibitor: 21.2; Cycloheximide cs: 13.2*; Giardia FBPA inh: -7.8%; NS1 inh: 21.0%; LmPK inhibitor: 0.7%

How did CCOC(=O)N/N=C\c1ccc(C)s1 do in these assays?
Shiga inhibitor: 67.9*; Cycloheximide cs: 28.6*; Giardia FBPA inh: 0.8%; NS1 inh: 7.5%; LmPK inhibitor: -11.8%

Results for COc1ccc(NC(=O)N2CCCc3ccccc32)cc1OC ?
Shiga inhibitor: 54.9; Cycloheximide cs: 16.0*; Giardia FBPA inh: 2.8%; NS1 inh: -15.7%; LmPK inhibitor: -5.3%

How did c1ccc(Nc2ccccc2Nc2ccccn2)nc1 do in these assays?
Shiga inhibitor: 5.6; Cycloheximide cs: 0.3; Giardia FBPA inh: -3.6%; NS1 inh: -0.7%; LmPK inhibitor: -1.9%

Results for c1csc(CNc2ccnc(-c3ccc4c(c3)OCO4)n2)c1 ?
Giardia FBPA inh: -14.1%

Results for COc1cc2c(cc1OC)C1O[C@](CCCCN3C(=O)c4ccccc4C3=O)(C2)OC2=C1C(=O)CCC2 ?
Shiga inhibitor: inactive; Cycloheximide cs: -0.9; Giardia FBPA inh: -21.3%[12.9 µM]; NS1 inh: -4.8%; LmPK inhibitor: -12.4%[11.5 µM]

How did COc1ccc(-c2ccc(-c3cc(=O)oc4c(C(C)C)ccc(C)c34)cc2)cc1 do in these assays?
Shiga inhibitor: inactive; Cycloheximide cs: 5.4; Giardia FBPA inh: -3.8%[89.2 µM]

What do the screens show for `O=C(NC(=S)Nc1ccc2c(c1)OCO2)c1ccc(Cl)cc1`?
Shiga inhibitor: 107.9*; Cycloheximide cs: 76.4*; Giardia FBPA inh: -6.4%; NS1 inh: -1.0%; LmPK inhibitor: -1.9%

How did Cc1cc(C)n(-c2ccnc3cc(Cl)ccc23)n1 do in these assays?
Shiga inhibitor: -2.0; Cycloheximide cs: 17.7*; Giardia FBPA inh: -9.5%; NS1 inh: -1.7%; LmPK inhibitor: 4.5%

Results for CCCS(=O)(=O)N1CCCC(C(=O)Oc2ccc(OC)cc2)C1 (configuration not stated) ?
Shiga inhibitor: 1.4; Cycloheximide cs: -1.0; Giardia FBPA inh: 7.9%; NS1 inh: inconclusive; LmPK inhibitor: -4.4%

What do the screens show for `Cn1ccnc1SCC(=O)NC1CCCC1`?
Shiga inhibitor: -6.0; Cycloheximide cs: 4.8; Giardia FBPA inh: -6.0%; NS1 inh: 9.2%; LmPK inhibitor: -1.9%

What do the screens show for `C[C@H](NC(=O)c1nc[nH]c1C(=O)N[C@@H](C)C(=O)OC(C)(C)C)C(=O)OCc1ccccc1`?
Shiga inhibitor: -2.0; Cycloheximide cs: -1.9; Giardia FBPA inh: -15.7%; NS1 inh: 14.1%; LmPK inhibitor: -4.8%

Results for CC(C)Cc1cc(C(=O)N2CCCC(CCC(=O)N(C)CCc3ccccn3)C2)no1 (configuration not stated) ?
Shiga inhibitor: 23.8; Cycloheximide cs: 4.3; Giardia FBPA inh: 24.4%; NS1 inh: -4.5%; LmPK inhibitor: -0.8%

How did CC(=O)OCCBr do in these assays?
Shiga inhibitor: -3.6; Cycloheximide cs: -3.2; Giardia FBPA inh: -4.3%

Results for O=C(Nc1ccccn1)c1ccc(Br)s1 ?
Cycloheximide cs: 40.2*; Giardia FBPA inh: 13.3%; NS1 inh: -29.9%; LmPK inhibitor: -4.0%

What do the screens show for `COc1ccccc1N(CC(=O)NC1CCCCC1)C(=O)c1cnn(C(C)C)c1`?
Shiga inhibitor: -4.3; Cycloheximide cs: -1.4; Giardia FBPA inh: 3.7%; NS1 inh: -10.1%; LmPK inhibitor: 1.9%

How did COc1ccccc1C1=Nn2c(nnc2-c2ccccc2C)SC1 do in these assays?
Shiga inhibitor: -13.8; Cycloheximide cs: -2.9; Giardia FBPA inh: -22.5%

How did O=c1cc(NCCO)c2ccccc2o1 do in these assays?
Shiga inhibitor: -2.5; Cycloheximide cs: -2.8; Giardia FBPA inh: -0.3%; NS1 inh: inconclusive; LmPK inhibitor: 4.6%

What do the screens show for `CCOC(=O)C(=O)c1c(-c2ccccc2)nc2ccccn12`?
Shiga inhibitor: -10.5; Cycloheximide cs: -0.4; Giardia FBPA inh: 1.6%; NS1 inh: 0.5%; LmPK inhibitor: -3.9%

Screens deposited in PubChem by National Center for Advancing Translational Sciences (NCATS).
